# High-throughput results from PubChem BioAssay.
# KDM5B inh: Primary screen for KDM5B Histone Demethylases FDH-coupled qHTS | Lysine-specific demethylase 5B (Homo sapiens), Q9UGL1 | KDM5B demethylase, FDH-coupled NADH fluorescence (FDH is formaldehyde dehydrogenase) | Potency, µM (series often up to 57.7 µM), hits mostly inhibitors | 220,000 tested, 2.6% active | AID 1347165, 2019; active = well fitted inhibition curve with a large enough effect; note: 0% is about no effect; nearly all actives have a fitted effect of over 70% in size
# Target sequence (Q9UGL1 whole entry, looked up): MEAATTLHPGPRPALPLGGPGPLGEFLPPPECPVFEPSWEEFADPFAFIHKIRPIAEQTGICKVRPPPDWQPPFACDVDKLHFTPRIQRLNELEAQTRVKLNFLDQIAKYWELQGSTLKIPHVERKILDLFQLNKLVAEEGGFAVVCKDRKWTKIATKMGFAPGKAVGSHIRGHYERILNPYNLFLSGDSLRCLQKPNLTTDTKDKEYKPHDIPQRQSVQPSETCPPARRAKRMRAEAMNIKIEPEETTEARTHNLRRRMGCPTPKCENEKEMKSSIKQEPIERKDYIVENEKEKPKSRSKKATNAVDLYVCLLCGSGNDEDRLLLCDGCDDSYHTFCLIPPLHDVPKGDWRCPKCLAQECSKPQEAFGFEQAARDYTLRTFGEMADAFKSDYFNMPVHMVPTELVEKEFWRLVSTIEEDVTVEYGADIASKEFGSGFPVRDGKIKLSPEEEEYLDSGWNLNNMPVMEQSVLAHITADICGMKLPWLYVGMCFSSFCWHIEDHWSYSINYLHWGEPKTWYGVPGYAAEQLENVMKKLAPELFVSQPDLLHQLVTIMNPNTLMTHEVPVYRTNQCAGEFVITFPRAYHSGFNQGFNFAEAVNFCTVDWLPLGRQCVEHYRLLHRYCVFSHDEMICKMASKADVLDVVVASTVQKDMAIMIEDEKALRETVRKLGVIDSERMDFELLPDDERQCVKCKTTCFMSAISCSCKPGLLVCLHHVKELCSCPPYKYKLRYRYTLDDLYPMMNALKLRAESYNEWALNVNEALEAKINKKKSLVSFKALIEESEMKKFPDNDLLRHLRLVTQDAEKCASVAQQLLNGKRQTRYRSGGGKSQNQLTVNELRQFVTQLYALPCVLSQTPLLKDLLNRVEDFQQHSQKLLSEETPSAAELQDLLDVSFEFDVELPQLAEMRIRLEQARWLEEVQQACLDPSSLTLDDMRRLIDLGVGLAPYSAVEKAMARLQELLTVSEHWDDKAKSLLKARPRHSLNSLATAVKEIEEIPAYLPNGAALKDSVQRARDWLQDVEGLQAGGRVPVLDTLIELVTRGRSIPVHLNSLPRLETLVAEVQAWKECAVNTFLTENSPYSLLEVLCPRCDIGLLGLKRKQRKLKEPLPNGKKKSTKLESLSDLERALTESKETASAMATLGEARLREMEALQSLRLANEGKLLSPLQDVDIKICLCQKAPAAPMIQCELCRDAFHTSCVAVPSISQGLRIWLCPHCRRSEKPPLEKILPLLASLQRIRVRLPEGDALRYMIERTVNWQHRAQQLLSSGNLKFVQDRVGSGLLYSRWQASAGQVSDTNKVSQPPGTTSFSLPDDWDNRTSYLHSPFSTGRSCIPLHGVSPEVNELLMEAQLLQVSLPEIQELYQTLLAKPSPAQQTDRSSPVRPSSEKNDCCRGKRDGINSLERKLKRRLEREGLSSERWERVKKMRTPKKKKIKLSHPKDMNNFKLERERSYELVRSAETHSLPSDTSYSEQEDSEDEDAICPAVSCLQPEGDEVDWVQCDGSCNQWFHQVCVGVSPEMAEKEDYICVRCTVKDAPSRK
#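 Here, H3K4me3 peptide (12.5 µM in substrate mix) is demethylated by KDM5BΔAP, 200 nM final, after 10 min compound exposure. Formaldehyde product is coupled through FDH (0.25 U/mL in mix) to NADH fluorescence; 30-min ΔRFU feeds dose-response curves.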
# Active calls of the source: *; i = inactive. Shown is part of a subset that was picked to be rich in hits. Potency is the fitted concentration of half-maximal effect.
SMILES,KDM5B inh
CN(C)S(=O)(=O)c1ccc(N2CCCCC2)c(C(=O)N2CCCc3ccccc32)c1,i
CCOC(=O)c1c(C)c(C(=O)Nc2ccc(F)c(Cl)c2)c(C)n1C,i
CC(C)(C)c1ccc(C(=O)NC(Nc2cccc(C(F)(F)F)c2)C(Cl)(Cl)Cl)cc1 (stereo not drawn),i
Cc1ccc(C2(O)CCN(c3cc(C(F)(F)F)ccn3)CC2)nc1,25µM*
CC(=O)Nc1ccc(NC(=O)c2cccc(CN3CCCC(C#N)C3)c2)cc1 (stereo not drawn),i
O=C(CCc1ccccc1)Nc1cccc2cccnc12,i
COc1ncc(-c2ccc3ncn(C4CC4)c(=O)c3n2)cn1,32µM*
COc1ccc(Cl)cc1-n1cc(-c2ccccc2)nc1SCC(=O)Nc1ccc(C)cc1,i
O=C(c1csc(N2CCN(c3ccccc3)CC2)n1)N1CCN(c2ccccn2)CC1,i
CN1CC(=O)N(C2CCCNCC2)Cc2c1ncnc2N1CCNC(=O)C1 (stereo not drawn),i
O=C(NCCCc1ccccn1)c1ccc2nc(-c3ccc(F)cc3)cn2c1,28µM*
Cn1c(=O)c2c(nc(N3CCOCC3)n2Cc2cccc(C(F)(F)F)c2)n(C)c1=O,i
COc1ccccc1/C=C/CN1CC[C@@H](c2ccc3c(c2)OCO3)[C@H](O)C1,i
CCCCCC(=O)N1CCN(CCNc2cc(=O)oc3ccccc23)CC1,i
COCCNC(=O)c1nc(-c2c(C)cccc2C)c2ccccn12,35µM*
C=CCNc1nc(-c2ccc(NC(C)=O)cc2F)cs1,i
C[S+](=O)([O-])Nc1cccc(Nc2cnc3ccc(-c4cccc(CO)c4)nn23)c1,i
CC(C)c1cccc(C(C)C)c1NC(=O)CCn1cnc2c1c(=O)n(C)c(=O)n2C,i
Cc1cn2nc(C(=O)Nc3ccc4c(c3)OCCO4)cc2c(N2CCCC2)n1,25µM*
O=C(c1nnn2c1COC(c1ccccc1)C2)N1CCN(C(=O)c2cccc3[nH]ccc23)CC1 (stereo not drawn),28µM*
CC(=O)c1ccc(NC(=O)C(C)OC(=O)c2nc(-c3ccccc3)oc2C)cc1 (stereo not drawn),i
CCC1c2ccsc2CCN1C(=O)CNC(=O)c1ccccc1Cl (stereo not drawn),i
O=C(Nc1cccc2cccnc12)NC1CCCCCC1,i
CCc1cccc(C)c1NC(=O)Cn1cccc1-c1nc(-c2ccc(OC)c(F)c2)no1,i
Cc1ccc(N2CCN(C(=O)c3cc4n(n3)CC(c3ccc(Cl)cc3)OC4)CC2)cc1 (stereo not drawn),i
SMILES,KDM5B inh
CC(NC(=O)C1CCCO1)C(=O)N1CCN(c2ccccn2)CC1 (stereo not drawn),25µM*
CNC(=O)c1cc(-c2cnn(C)c2C)cc2c1OCCN2Cc1cccnc1,35µM*
CC(C)(C)c1ccc(C(=O)Nc2ccccc2)cc1Br,i
CC1(C)CC(=O)C/C(=N/NC(=O)CCc2ccccc2)C1,i
O=C(CCc1ncc(-c2ccccc2Cl)o1)NCc1ccc(Cl)cc1Cl,i
COc1ccc(-c2ccc3ncn(C)c(=O)c3n2)cc1OC,i
O=C(NCc1ccc(F)cc1)c1nc(-c2cccnc2)c2cnccn12,i
COc1cccc(Nc2ncc(-c3cccc(N(C)C)c3)c3c2OCC3)c1,22µM*
O=C1CC2(CCN([S+](=O)([O-])c3cccc(C(F)(F)F)c3)CC2)Oc2ccccc2N1c1ccccc1,i
NC(=O)c1nn(CC(=O)N2CCN(CC(=O)N3CCCCCC3)CC2)c(=O)c2ccccc12,i
CCOc1ccc(CNC(=O)C2CCN(c3nc4ccccc4o3)CC2)cc1,i
Cc1ccc(CN2CCN(C(=O)C3Cn4cccc4C(=O)N3Cc3cccnc3)CC2)cc1 (stereo not drawn),i
O=C(c1ccccc1Cl)N1CCC(c2nn(-c3ccc(Cl)cc3)c(=O)[nH]2)CC1,i
COc1ccc(NC(=O)N2CCN(c3ccc(Cl)cc3)CC2)cc1OC,i
O=C(NCc1cccc(F)c1)c1cnc2c(c1)N(Cc1ccccc1)CCC2,5.6µM*
Cn1cc(C(=O)CN2C(=O)COc3ccc(Cl)cc32)c2ccccc21,i
O=C(Cn1nc(N2CCN(c3ccccc3)CC2)ccc1=O)NC1CCCCCCC1,i
Cc1cc(-c2c(C(=O)N3CCOCC3)c(C)nn2-c2ccccc2)no1,i
O=C(NCc1cnccn1)c1nc(-c2ccccc2)cc2[nH]ccc12,i
COc1ccc(-n2cc(CN3CCCC(CO)C3)c(-c3cccc(F)c3)n2)cc1 (stereo not drawn),35µM*
O=C(CSc1nc2ccccc2s1)Nc1cc(F)ccc1F,i
Cc1cc(NC(=O)CSc2ncc(-c3ccc(Cl)cc3)o2)ccc1F,i
COCCOC1CCN(C(=O)CCc2cccc(OC)c2)CC1,i
COc1ccccc1C(=O)Nc1c(C)nc(Nc2ccccc2)nc1Nc1ccccc1,i
N#CC1(NC(=O)CSc2nccn2C2CC2)CCCCC1,i
SMILES,KDM5B inh
COCCOc1ncccc1-c1noc([C@@H]2CCCN2C2CCN(C)CC2)n1,i
N#Cc1ccccc1CSc1nnnn1-c1ccc(Cl)cc1,i
COc1cc2c(cc1OCc1ccccc1)-c1nnc(-c3ccccc3)n1C(C)(C)C2,i
CN(C)c1cccc(NC(=O)c2ccc3c(c2)NC(C)(COc2ccccc2)CO3)c1 (stereo not drawn),32µM*
CNC(=O)CN(C)S(=O)(=O)N1CCCC(C)C1 (stereo not drawn),i
CN1[C@@H](CCC(=O)N2CCN(c3ccccn3)CC2)CNC(=O)[C@@H]2[C@H]1CCN2Cc1ccc(CO)o1,32µM*
O=C(O)CC1(CC(=O)N2CCC(Cc3ccccc3)CC2)CCCC1,i
O=C(Nc1nccs1)[C@@H]1C[C@H](c2ccc(F)cc2)N(Cc2ccccc2Cl)C1,i
CN(C)c1ccc(C(=O)/C=C/c2ccc(C#N)cc2)cc1,i
CC1(C)CNC(=O)c2nc(CCSCc3ccco3)[nH]c2C1,i
COc1ccc(S(=O)(=O)N2CC(c3noc(-c4cccnc4)n3)C2)cc1Cl,i
COCCN1C(=O)c2cccn2CC1CNC(=O)c1n[nH]c2ccccc12 (stereo not drawn),i
CCN1C(=O)C2(CC(=O)Nc3[nH]ncc32)c2ccccc21 (stereo not drawn),i
CCN(CC(=O)N1CCOCC1)S(=O)(=O)c1ccc(Cl)cc1,i
N#CC1=C(SCc2ccccc2Br)NC(=O)C(C#N)C12CCCCC2 (stereo not drawn),i
CCOC(=O)C1CCN(c2nc3ccccc3n3c(=O)n(CC(=O)Nc4ccc(C#N)cc4)nc23)CC1,i
O=C(NCCc1nccc(-c2ccccc2)n1)C1NCCc2[nH]cnc21 (stereo not drawn),i
Cc1nn(C)c(C)c1C(=O)N[C@@H]1CN(c2ncccn2)C[C@H]1CO,20µM*
Cc1cccc(NC(=O)N2CCC(C(=O)c3ccc(F)cc3)CC2)c1,i
COc1cccc2ccn(CC(=O)NC(C)c3ccccc3)c12 (stereo not drawn),i
Cc1ccc(-c2ccc3nnc(CNC(=O)C4(c5ccccc5)CC4)n3n2)cc1,28µM*
CC1=C[C@@H](CNC(=O)CCCC(=O)O)[C@H](C(C)C)C[C@H]1Cc1nc2ccc(C)cc2[nH]1,i
COC(=O)[C@@H]1Cc2c([nH]c3ccccc23)[C@H]2C[C@@H](NCCN3CCOCC3)C[C@@H](c3ccc(F)cc3)N21,i
CC(C)(C)OC(=O)N1CC(c2ccccc2)C1,i
C#CC(C)(CC)NC(=O)c1ccccc1C(=O)O (stereo not drawn),i
CCCOc1ccc(Cn2c(SCC(=O)NC(C)(C)C)nc3c(sc4ncccc43)c2=O)cc1,i
NCc1cccc(NC(=O)c2ccncc2)c1,i
Clc1ccc(-c2noc(CNc3ccc(Br)cc3)n2)cc1,i
